Test results taken from PubChem BioAssay (NCI).
About 83,000 compounds went through this panel and 20% of them were active in at least one assay; those are over-represented in the sample as a whole.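 Single-dose data. Exposure time 48 hours. Values below 10 considered active.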 Values without a mark were called inactive. Active and inactive are the calls of the source.

What was measured:
Experiment in all cases: NCI-60 one-dose screen, 48 h (100 = growth as untreated, 0 = no growth, -100 = all killed)
Settings in all cases: 10 µM unless noted
HT29 colon = system: HT29 colon
SNB-75 CNS = system: SNB-75 CNS
SNB-19 CNS = system: SNB-19 CNS
U251 CNS = system: U251 CNS
PC-3 prostate = system: PC-3 prostate
SK-MEL-5 melanoma = system: SK-MEL-5 melanoma
UACC-62 melanoma = system: UACC-62 melanoma
LOX IMVI melanoma = system: LOX IMVI melanoma
SK-MEL-28 melanoma = system: SK-MEL-28 melanoma
SK-MEL-2 melanoma = system: SK-MEL-2 melanoma
EKVX NSCLC = system: EKVX NSCLC
SN12C renal = system: SN12C renal
UO-31 renal = system: UO-31 renal
TK-10 renal = system: TK-10 renal
ACHN renal = system: ACHN renal
CAKI-1 renal = system: CAKI-1 renal
CCRF-CEM leukemia = system: CCRF-CEM leukemia
MOLT-4 leukemia = system: MOLT-4 leukemia
SR leukemia = system: SR leukemia
A498 renal = system: A498 renal

| SMILES | growth (HT29 colon) | growth (SNB-75 CNS) | growth (SNB-19 CNS) | growth (U251 CNS) | growth (PC-3 prostate) | growth (SK-MEL-5 melanoma) | growth (UACC-62 melanoma) | growth (LOX IMVI melanoma) | growth (SK-MEL-28 melanoma) | growth (SK-MEL-2 melanoma) | growth (EKVX NSCLC) | growth (SN12C renal) | growth (UO-31 renal) | growth (TK-10 renal) | growth (ACHN renal) | growth (CAKI-1 renal) | growth (CCRF-CEM leukemia) | growth (MOLT-4 leukemia) | growth (SR leukemia) | growth (A498 renal) |
| --- | --- | --- | --- | --- | --- | --- | --- | --- | --- | --- | --- | --- | --- | --- | --- | --- | --- | --- | --- | --- |
| C[N+]1(CCc2ccccc2)CCC(CCC2CC[N+](C)(CCc3ccccc3)CC2)CC1 (stereo unspecified) | 94% | 83.9% | 98.1% | 87.9% | 101% | 100% | 85.7% | 102% | 111% | 119% | 97.2% | 88.5% | 72.7% | 96.9% | 101% | 96.6% | 127% | 123% | 120% |  |
| CCN(CC)c1ccc(N=Nc2cc(Cl)ccc2Cl)c(NC(=O)CCC(=O)O)c1 | 111% | 91.1% | 110% | 94.7% | 90.1% | 103% | 101% | 99.1% | 120% | 118% | 79.7% | 91.4% | 60.9% | 121% | 88.8% | 93.4% | 103% | 95.1% | 98.4% | 80.1% |
| CN(C)c1ccc2c(c1)/C(=N/O)c1ccccc1-2 | 81.4% | 76.8% | 79.6% | 48.9% | 72.3% | 90.7% | 64.7% | 59.4% | 75.7% | 111% | 67.7% | 95.4% | 64.5% | 123% | 87.5% | 46.6% | 83.8% | 81.2% | 47.1% |  |
| CC(C)C/C(=N\NC(=O)c1ccncc1)c1cc(Cl)ccc1O | 31.1% | 44.7% | 31.3% | 25.1% | 22.4% | 0.654% (active) | 6.43% (active) | 3.98% (active) | 40.5% | 7.55% (active) | 25.7% | 26.3% | 10.9% | 15.4% | 13.3% | 3.32% (active) | 7.99% (active) | 3.56% (active) | 6.34% (active) | 49.5% |
| COc1ccc(C(=O)C(C)Br)cc1OC (stereo unspecified) | 37.7% | 85.8% | 95.7% | 78.7% | 98.6% | 92.1% | 86.3% | 79.2% | 112% | 86% | 98.4% | 72.9% | 71.8% | 101% | 80.3% | 60.1% | 26.7% | 71.3% | 18.6% |  |
| O=C(O)c1ccccc1C(=O)OC1CCCC2CCCC21 (stereo unspecified) | 100% | 96.5% | 104% | 114% | 97.5% | 104% | 97% | 95.1% | 109% | 136% | 92.4% | 95.8% | 104% | 116% | 103% | 93.1% | 97% | 98.7% | 104% |  |
| Cc1cc(NC(=O)c2ccc(N)cc2)ccc1N=Nc1ccc2c(O)c(N=Nc3ccc(Cl)c(S(=O)(=O)O)c3)c(S(=O)(=O)O)cc2c1 | 91% | 104% | 105% | 68.7% | 92% | 65.1% | 88.5% | 72.7% | 96.4% | 98.3% | 106% | 102% | 79.5% | 73% | 71.5% | 87.1% | 55.7% | 99.3% | 66.5% | 88.9% |
| C/C(=N/N=C(N)N)c1ccc(Cl)cc1 | 80.9% | 81.3% | 92.6% | 89.4% | 42.3% | 94.1% | 91.2% | 86.5% | 178% | -5.11% (active) | 87.8% | 90.8% | 78.2% | 55.3% | 96.1% |  | 87.9% | 145% | 83.3% | 188% |
| NNC(=O)NO | 96% | 85.9% | 108% | 104% | 101% | 105% | 106% | 97.7% | 107% | 91.1% |  | 106% | 69.8% | 94% | 105% | 106% | 95.8% | 91.6% | 95.8% | 114% |
| Clc1cccc(Cc2cn3cc(-c4ccccc4)nc3s2)c1 | 53.4% | 73.8% | 65.8% | 67.7% | 51.8% | 2.66% (active) | 23.3% | 23.5% | 48.8% | 72% |  | 68.2% | 49.7% | 69.2% | 27.9% | 47.8% | 63.4% | 64.1% |  | 84.9% |
| COc1ccc(-c2nnc(COc3ccc(NC(=O)Nc4cc(C(F)(F)F)cc(C(F)(F)F)c4)cc3F)o2)cc1 | 2.11% (active) | 16.7% | 14.4% | 0.294% (active) | -12.8% (active) | -21.4% (active) | 16.4% | -15% (active) | 16.6% | -32.9% (active) |  | 5.21% (active) | -4.7% (active) | 15.3% | 11% | 12.3% | 16.2% | 8.94% (active) | -13.2% (active) | -1.78% (active) |
| COc1ccc(-c2oc3cc(O)c(OC)c(O)c3c(=O)c2OC)cc1O | 46.2% | 16.4% | 30.9% | 14% | 15.5% | 8.22% (active) | 36% | 15.8% | 60.6% | 45.6% | 83.8% | 37.3% | 35.5% |  | 37.5% | 72.2% | -4.31% (active) |  | 7.87% (active) |  |
| COc1cc(OC)c2cc(C(=O)O)c(=O)oc2c1 | 119% | 125% | 98% | 109% | 127% | 94.6% | 95.5% | 67% | 118% | -11% (active) |  | 108% | 80.7% | 90.6% | 107% | 85.9% | 113% | 74.9% | 115% | 102% |
| O=C(NCCCO)c1cc(Cl)ccc1O | 3.68% (active) | 27.8% | 31.1% | 12.3% | 7.13% (active) | 18.4% | 9.67% (active) | 13.3% | 38% | -19% (active) |  | 12.9% | 48.1% | 24.9% | 14.6% |  |  | 33.2% | 26.1% | 53.2% |
| COc1ccc(-c2noc(N)c2-c2cc(OC)c3c(c2)OCO3)cc1 | 7.22% (active) | 3.98% (active) | 53.5% | 10.7% | 31.1% | 21.2% | 44.1% | 29.7% | 51.8% | -1.35% (active) |  | 35.8% | 52.2% | 39% | 40.8% | 32.7% | 5.26% (active) | 18.4% | -25.8% (active) |  |
| CCCCCCCC/C=C/CCCCCCCC1=NC(C)(C)CN1CC(C)O (stereo unspecified) | -64.8% (active) | 32% | 72.3% | -17% (active) | 42% | 53.3% | 3.95% (active) | -99.4% (active) | 53.2% | 33% | 71.2% | 54.9% | -73.9% (active) |  | 28% | 62% | -37.9% (active) |  |  | 76.9% |
| CC(C)(C)c1cc(O)c(O)c(C(C)(C)C)c1 | 53.9% | 60.8% | 56.9% | 36% | 39.3% | 70.4% | 33% | 47.3% | 74.9% | 76.6% |  | 60.3% | 27.3% | 35.8% | 18.3% |  |  | 6.61% (active) | 11.2% | 60.6% |
